21 molecules from PubChem BioAssay AID651899 (Broad Institute, 2012) can be followed below.

Measured potencies and affinities stand elsewhere. A number with no mark means an inactive call. How the calls were made is not given here.

The nature of this test: HEK293 cell viability loss – plate reader, cherry-pick, cytotoxicity control, dose response (AID 651899).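 Further: cells exposed to compound for 48 hours.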 To be noted: series mostly up to 26 µM; activity change, negative = cytotoxicity: at the top concentration.
As to `CC(=O)c1ccc(C(=O)NC2CCCN(Cc3ccccc3F)C2)s1` (stereo unspecified), the “activity change, negative = cytotoxicity” value is -8.2%.

Consider `O=C(Nc1ccc(NS(=O)(=O)c2ccccc2)cc1)c1cccnc1`, for which the “activity change, negative = cytotoxicity” value is -18.6%.

With `O=C(c1ccccc1F)N1CC[C@@H]2[C@H]1c1cc(Br)ccc1N[C@@H]2CO`, the “activity change, negative = cytotoxicity” value is -6.71%.

For the molecule `CCOc1ccc(-n2c(SCC(N)=O)nc3c(c2=O)SCC3)cc1`, the “activity change, negative = cytotoxicity” value was 7.2%.

In the case of `O=C(COc1ccc2ccc(=O)oc2c1)Nc1cccnc1`, the “activity change, negative = cytotoxicity” value is -23.4%.

Consider `O=C(C1CCOCC1)N1CC[C@@H]2[C@H](CO)Nc3ccc(Br)cc3[C@@H]21`, for which the “activity change, negative = cytotoxicity” value was 14.2%.

As for `CCN(CC)c1ccc2cc(C(=O)c3cccs3)c(=O)oc2c1`, the “activity change, negative = cytotoxicity” value was 6.31%.

For the molecule `Cc1nc2nc(SCC(=O)NCCCN3CCOCC3)nn2c(C)c1Cc1ccccc1`, the “activity change, negative = cytotoxicity” value was 18.9%.

Regarding `Cc1cccc(-c2ccc3c(c2)C2CC3CCN2)c1` (stereo unspecified), the “activity change, negative = cytotoxicity” value is -24.5%.

As for `O=C(N[C@@H]1CC[C@H](CCn2cc(-c3cccnc3)nn2)O[C@@H]1CO)c1ccccc1F`, the “activity change, negative = cytotoxicity” value is 7.06%.

On to `CCCC(=O)Nc1cccc(NC(=O)c2ccc(C)c([N+](=O)[O-])c2)c1`, for which the “activity change, negative = cytotoxicity” value was -12.6%.

As to `Cc1ccc(-c2nnc(N3CCN(C(=O)CSc4ncn[nH]4)CC3)c3ccccc23)cc1`, the “activity change, negative = cytotoxicity” value is -24.2%.

`CC(=O)CSc1nnc(CSc2ncccn2)n1C1CCCCC1`: the “activity change, negative = cytotoxicity” value is 10.1%.

As for `Cc1ccc(-n2ncc3c2CC(C)(C)CC3NC(=O)CCc2cccnc2)cc1` (stereo unspecified), the “activity change, negative = cytotoxicity” value was -6.14%.

Turning to `CCOC(=O)c1ccc2c(c1)nc(SCc1cn3ccsc3n1)n2CC`, the “activity change, negative = cytotoxicity” value is 1.73%.

Take `CC(CNC(=O)CCCn1ncn2c(cc3occc32)c1=O)c1ccccc1` (stereo unspecified): the “activity change, negative = cytotoxicity” value was -20.8%.

Turning to `CC1(C(=O)NCc2ccc(F)c(F)c2)Cc2c(-c3cccc(C(N)=O)c3)ccnc2O1` (stereo unspecified), the “activity change, negative = cytotoxicity” value was -17.7%.

With `CCCCN1C(=O)c2ccc(C(=O)Nc3cccnc3)cc2C1=O`, the “activity change, negative = cytotoxicity” value was -18.1%.

Take `CN(Cc1ccccc1)C(=O)CCS(=O)(=O)c1ccc2c(c1)NC(=O)CS2`: the “activity change, negative = cytotoxicity” value is 37.7% [at 12 µM].

Take `CSc1ccc(S(=O)(=O)N2CCC(C(=O)Nc3cccnc3)CC2)cc1`: the “activity change, negative = cytotoxicity” value was -0.874%.

As to `O=C(c1ccncc1)N1CC[C@@H]2[C@H]1c1cc(Br)ccc1N[C@@H]2CO`, the “activity change, negative = cytotoxicity” value was 2.88%.
